Sampled rows, rich in hits. Any-hit rate of the full collection: about 14%.
4MU fluor – compound fluoresces in the 4-MU spectral region. compound autofluorescence, 340/450 nm, 4-MU equivalents; stronger effect = higher value. actives 11% (n = 59,000). max dye-equivalent concentration, M; in the data active = max dye-equivalent concentration above about 10 nM; inconclusive = mostly about 1.1 nM to 9.6 nM
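Compounds in 100 mM Tris, pH 8.0, sat 15 min at room temperature before fluorescence was read at 340 nm excitation/450 nm emission; a per-plate six-point 4-MU standard curve converted signals to dye-equivalent concentration at each compound concentration.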
HADH2 inhib – blocks human hydroxyacyl-CoA dehydrogenase type II | Q99714 | recombinant HADH2, NADH fluorescence, beta-hydroxybutyryl-CoA | Potency, µM (highest dose often 57.1 µM), inactives show top-dose activity change, negative = inhibition, actives largely listed as inhibitors | actives 3.4% (n = 73,000) | AID 886; also: potency is read from the fitted curve at half-maximal effect; % is scaled to controls: 0 for no effect and ±100 for the full control effect; nearly all actives have a fitted effect of over 60% in size
Target sequence (Q99714 whole entry, looked up, one chain of several): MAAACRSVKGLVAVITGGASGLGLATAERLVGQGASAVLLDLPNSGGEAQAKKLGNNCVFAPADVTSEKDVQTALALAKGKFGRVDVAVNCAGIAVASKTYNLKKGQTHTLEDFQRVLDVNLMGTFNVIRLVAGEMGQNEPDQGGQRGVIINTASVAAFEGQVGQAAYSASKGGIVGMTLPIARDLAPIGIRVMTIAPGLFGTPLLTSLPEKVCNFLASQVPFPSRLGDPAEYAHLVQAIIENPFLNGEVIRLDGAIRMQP
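NADH fluorescence (ex 360/em 450 nm) read every 30 s for 4 min; activity taken as last-minus-first time point difference. Enzyme 20 nM, NAD+ 1 mM, beta-hydroxybutyryl-CoA 90 uM, pH 9.0 Tris buffer.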
A350 fluor – compound fluoresces in the Alexa 350 spectral region; Compound autofluorescence, 340/450 nm, Alexa 350 dye-equivalents; stronger effect = higher value; actives 11% (n = 59,000); max dye-equivalent concentration, M; in the data active = max dye-equivalent concentration above about 10 nM; inconclusive = mostly about 1.1 nM to 9.6 nM
AID923 – qHTS Assay for Allosteric/Competitive Inhibitors of Caspase-1: Spectroscopic Profiling in AFC Spectral Region | compound fluorescence, AFC spectral region (405/520 nm) | Potency, µM (highest dose often 57.5 µM), for the others: top-dose fluorescence increase, most hits filed as activators | actives 1.1% (n = 75,000) | AID 923, 2007; also: potency is read from the fitted curve at half-maximal effect; 0% is about no effect
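Baseline compound fluorescence (AFC region, 405 nm ex/520 nm em) taken from the intercept of kinetic reads with 50 nM caspase-1 and 5 uM Ac-WEHD-AFC; normalized to an on-plate AFC standard curve; compounds titrated up to 57 uM.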
CRE Fsk mod – alters forskolin-stimulated CRE reporter signaling in CHO cells. CHO CRE-bla reporter (cAMP response element driving beta-lactamase), forskolin EC10, beta-lactamase ratio. Potency, µM (doses to about 38.2 µM), for inactives: top-dose activity change, negative = inhibition, usual class: activators. actives 2.5% (n = 71,000). AID 662; active = well fitted activation curve with a large enough effect in the signal ratio, with a control signal flat, not every such curve was filed as active; inconclusive = small, poorly fitted or top-dose-only effect, or effect the other way, or a change in a side signal; the % refers to the signal ratio; also: potency is read from the fitted curve at half-maximal effect; % of control where 0% means no effect
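Using CellSensor CRE-bla CHO cells in Opti-MEM with 0.5% dialyzed FBS, compounds were titrated with EC10 NKH 477 for 3 h at 37 °C. CCF4 ratio (460/530 nm) gave %Activity; AC50 derived.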
HSD17B inh – inhibitors of human HSD17B10 dehydrogenase. actives 7.6% (n = 75,000). AID 893. Potency, µM (titrated, usually from 57.1 µM), for inactives: at the highest dose activity change, negative = inhibition, actives largely listed as inhibitors. recombinant HSD17B10, NADH fluorescence kinetic. Q99714;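 also: the protocol describes HADH2 (HSD17B10) and not the HSD17B4 of the title; potency is read from the fitted curve at half-maximal effect; % is scaled to controls: 0 for no effect and ±100 for the full control effect; nearly all actives have a fitted effect of over 70% in size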
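20 nM HADH2, pH 9.0 Tris/Tween; cpd preinc 15 min RT; start w/ 1 mM NAD+ + 90 uM b-hydroxybutyryl-CoA; kinetic fluor ex360/em450 q30s x 4 min; delta last-first.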
CHO tox 24h – CHO cell toxicity at 24 h by ATP luminescence; activity, negative = viability loss, % at 46.1 µM; shares compounds with CRE Fsk mod; 120 tested, under 10 active; CRE-bla CHO viability, ATP luminescence, 24 h
CHO via 40h – CHO cell toxicity at 40 h by ATP luminescence; shares compounds with CRE Fsk mod; CRE-bla CHO viability, ATP luminescence, 40 h; Potency, µM, inactives show max response, usual class: inhibitors; 120 tested, under 10 active; AID 906
CREB luc CRC – boosts CRE luciferase signal in HEK293 cells; HEK293 CRE-luc2P, NKH477 EC10 potentiation, luminescence, 4 h; Potency, µM (titrated, usually from 38.3 µM), for inactives: at the highest dose activity, positive = activation, most hits filed as activators; shares compounds with CRE Fsk mod; actives 80% (n = 120); AID 907
* marks the source's active call; other numbers are inactive results; [ ] = remark or other dose. Unless noted, calls follow the shape of the dose curve; as a rule, active = well fitted curve in the direction sought with a large enough effect; inconclusive = small, poorly fitted or top-dose-only effect, or another doubt; inactive = no such curve, though single readings can be large; an effect the other way counts as inactive or inconclusive.

For CCCN1Cc2cccc(C(=O)Nc3ccc(N4CCN(CC)CC4)cc3)c2C1=O the results were 4MU fluor inactive, HADH2 inhib -1%, A350 fluor inactive, AID923 1%, CRE Fsk mod 4µM*, HSD17B inh 6%, CHO tox 24h -2, CHO via 40h -6% and CREB luc CRC 7.9µM*.
`COc1ccc(CCNC2CC(=O)N(CCc3ccccc3)C2=O)cc1OC` (centres undefined) gave HADH2 inhib -1%[11.4 µM], AID923 0%, CRE Fsk mod inconclusive and HSD17B inh -13%.
Screening COC(=O)C1=C(C)N(Cc2ccccc2)C2=C3C(=O)N(C)C(=O)C3[C@@](O)(C(=O)OC)C(=O)N2C1c1ccccc1 (some centres undefined) returned HADH2 inhib -9%[11.4 µM], AID923 3%[11.5 µM] and HSD17B inh -3%[11.4 µM].
CN(C)c1nc(N)nc(CSc2n[nH]c(-c3ccccc3)n2)n1 was read as 4MU fluor inactive, HADH2 inhib -8%, A350 fluor inactive, AID923 -2%, CRE Fsk mod 1.6µM*, HSD17B inh -2%, CHO tox 24h -6, CHO via 40h -28% and CREB luc CRC 13µM*.
c1ccc(CCCNc2nnnc3ccccc23)cc1 was read as 4MU fluor inactive, HADH2 inhib 7%[11.4 µM], A350 fluor inactive, AID923 5%[11.5 µM], CRE Fsk mod 7%[7.6 µM] and HSD17B inh 7%[11.4 µM].
Screening Cc1cc(-c2nnc3n2N=C(c2ccc(-c4ccccc4)cc2)CS3)n[nH]1 returned 4MU fluor inactive, HADH2 inhib -8%, A350 fluor inactive, AID923 0%, CRE Fsk mod inconclusive, HSD17B inh -30%, CHO tox 24h -30, CHO via 40h inconclusive and CREB luc CRC 1.6µM*.
`Cc1ccc2c(C)nc(Nc3nc(CSc4nnnn4-c4ccccc4)cc(=O)[nH]3)nc2c1` gave 4MU fluor inactive, HADH2 inhib 4%, A350 fluor inactive, AID923 -1%, CRE Fsk mod inconclusive, HSD17B inh 11%, CHO tox 24h -14, CHO via 40h -29% and CREB luc CRC 3.2µM*.
Screening O=C(c1cc(S(=O)(=O)N2CCOCC2)ccc1F)N1CCCc2ccccc21 returned 4MU fluor inactive, HADH2 inhib 3%, A350 fluor inactive, AID923 -3%, CRE Fsk mod -8%, HSD17B inh 9%, CHO tox 24h 2, CHO via 40h -2% and CREB luc CRC 18%.
`O=c1c(-c2cc(F)cc(F)c2)nc2cncnc2n1-c1ccccc1` gave 4MU fluor inconclusive, HADH2 inhib -5%, A350 fluor inconclusive, AID923 8%, CRE Fsk mod inconclusive and HSD17B inh -14%.
`CNC(=O)C1(CC(C)C)C=CCN1C(=O)c1ccccc1` (centres undefined) gave HADH2 inhib -1%, AID923 2%, CRE Fsk mod -6% and HSD17B inh 20%.
For Cc1cc(C)nc(N2CCN(c3nc(C)nc4c3oc3ccccc34)CC2)n1 the results were 4MU fluor inactive, HADH2 inhib inconclusive, A350 fluor inactive, AID923 0%, CRE Fsk mod 0%, HSD17B inh 12%, CHO tox 24h 5, CHO via 40h -5% and CREB luc CRC 3.2µM*.
Cc1nc(SCC(=O)Nc2ccccc2)c2oc3ccccc3c2n1 was read as 4MU fluor inactive, HADH2 inhib -5%, A350 fluor inactive, AID923 0%, CRE Fsk mod 0.5µM*, HSD17B inh 12%, CHO tox 24h -18, CHO via 40h -18% and CREB luc CRC 5µM*.
Cc1cc(Nc2ccc3ccccc3c2)n2ncnc2n1 was read as 4MU fluor inactive, A350 fluor inconclusive, CHO tox 24h -17, CHO via 40h -26% and CREB luc CRC -24%.
For Cc1nc(SCC(=O)N2CCCc3ccccc32)c2oc3ccccc3c2n1 the results were 4MU fluor inconclusive, HADH2 inhib 3%, A350 fluor 1.2e-08M*, AID923 4%, CRE Fsk mod 0.5µM*, HSD17B inh 6%, CHO tox 24h -17, CHO via 40h -27% and CREB luc CRC 4µM*.
Screening CCn1c(=O)[nH]c2cc(Cl)c(Cl)cc21 returned 4MU fluor inactive, HADH2 inhib 10%, A350 fluor inactive, AID923 -2%, CRE Fsk mod inconclusive and HSD17B inh -3%.
For Cc1cc(C)n(-c2nc(Nc3ccccc3)nc(-n3nc(C)cc3C)n2)n1 the results were 4MU fluor inactive, HADH2 inhib 14%, A350 fluor inactive, AID923 2%, CRE Fsk mod 12%, HSD17B inh -4%, CHO tox 24h -2, CHO via 40h -7% and CREB luc CRC inconclusive.

Compound activity (PubChem)
